# Results as given in PubChem BioAssay (NCI).
# About 79,000 compounds went through this panel and 15% of them were active in at least one assay; those are over-represented in the sample as a whole. A number with no mark means an inactive call. The source made the active and inactive calls. No stated cut-off is given here; in the data, active means growth inhibition above about 70%; inactive means the rest.
# What was measured:
# [1] = NCI Yeast Anticancer Drug Screen. Data for the rad50 strain (AID 155);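 further: 0% = growth of vehicle-only cultures of the same strain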; details: S. cerevisiae rad50 strain growth inhibition; at 50.0 µM; hits give high values
# In short: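 Readout: growth inhibition relative to vehicle-treated cultures. Compound exposure was carried out in a genetically defined yeast strain deficient in DNA damage repair.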
# [2] = NCI Yeast Anticancer Drug Screen. Data for the mec2-1 strain (AID 157); details: S. cerevisiae mec2-1 strain, at 50.0 µM, hits give high values
# In short: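 Compounds were applied to mec2-1 yeast cells. Their growth was then compared with that of vehicle-treated cultures to give growth inhibition.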
# [3] = NCI Yeast Anticancer Drug Screen. Data for the sgs1 mgt1 strain (AID 161);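 further: 0% = growth of cultures given vehicle only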; details: S. cerevisiae sgs1 mgt1 strain, at 50.0 µM, hits give high values
# In short: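 Compounds are added to genetically altered yeast, and growth is compared with cultures given vehicle alone to give percent inhibition.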
# [4] = NCI Yeast Anticancer Drug Screen. Data for the cln2 rad14 strain (AID 165);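 further: 0% = growth equal to vehicle treated cultures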; details: S. cerevisiae cln2 rad14 strain, at 50.0 µM, hits give high values
# In short: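 Strain: cln2 rad14 yeast, altered in cell cycle control and DNA damage repair. Read-out: growth inhibition vs vehicle.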
# [5] = NCI Yeast Anticancer Drug Screen. Data for the bub3 strain (AID 167); details: S. cerevisiae bub3 mutant strain, at 50.0 µM, hits give high values
# In short: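 Readout: yeast growth inhibition, expressed relative to vehicle-only wells. The test organism is a mutant strain from a panel with lesions in DNA repair or checkpoint genes.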
# [6] = NCI Yeast Anticancer Drug Screen. Data for the mlh1 rad18 strain (AID 175); details: S. cerevisiae mlh1 rad18 strain growth inhibition; at 50.0 µM; hits give high values
# In short: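 A repair-deficient yeast strain is exposed to test compound, and growth is scored relative to vehicle-treated controls.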
Structure (SMILES),growth inhibition [1],growth inhibition [2],growth inhibition [3],growth inhibition [4],growth inhibition [5],growth inhibition [6]
OC(COc1ccc2ccccc2c1)COc1ccc2ccccc2c1,-8.55%,-22.1%,-7.85%,-16.3%,-11.6%,-5.8%
COC(=O)C(C)Oc1ccc(O)cc1 (stereo not given),21.7%,-3%,5%,7.7%,19.7%,10.4%
N#Cc1c2c(n3c1[nH]c(=O)c1ccccc13)CCCC2,24.4%,10%,23.9%,11.9%,-2.8%,10.8%
COC(=O)c1ccccc1N(C(=O)c1ccccc1)c1ccccc1C,-16.1%,-13.3%,-18.9%,10.4%,-11.3%,-55%
NN1CCCC(O)C1 (stereo not given),-0.15%,-18.4%,4.75%,4.5%,5.1%,5.4%
Cc1ccc(C)c(NC(=O)CCC(=O)CC(=O)C(C)(C)C)c1,-3.25%,8.35%,5.3%,15.5%,-6.4%,12.7%
C/C(O)=C(\C=N\C(=S)N=Nc1c(O)[nH]c2ccccc12)C(=O)Nc1ccccc1C,51.5%,36.6%,43.4%,32.5%,62%,62%
COc1ccc(NC(C)=O)cc1Br,-12.8%,-40.5%,-11.1%,-16.8%,-17.6%,-20.9%
Cc1ccc(C)c(CNC(=O)NC(C)(C)C)c1,-10.2%,-4.25%,-6.65%,-63.8%,-11.2%,-0.75%
CCCNS(C)(=O)=O,7.25%,1.2%,10.2%,3.15%,11.1%,3.6%
CC(=O)Nc1ccc(N)cc1-c1ccc(N)cc1,-2.75%,-16.9%,1.5%,29.1%,5.25%,-18%
O=C1NC(c2ccccc2)C1N(Cc1ccccc1)Cc1ccccc1 (stereo not given),21.3%,0.55%,22.2%,11.4%,12.8%,9.8%
COc1c(O)ccc(C(=O)O)c1N,13%,6.55%,14.1%,10.1%,8.95%,-17.4%
O=C1CCCC(c2ccccc2)O1 (stereo not given),-3.1%,-14.2%,5.2%,-67.5%,-27.4%,14.7%
C=CCOc1ccc2cc(Br)ccc2c1,3.85%,-2.55%,6.3%,-24.1%,4.4%,14.9%
COc1cccc(N2C(=O)c3c(c4[nH]c5ccccc5c4c4ccc(C(C)(C)C)cc34)C2=O)c1,-19.2%,-15.1%,-15.4%,18.3%,-34%,-12.1%
CC(C)(C#N)CCCS(C)(=O)=O,-7.75%,-4.35%,-4%,-9.25%,-12.6%,-2.65%
Nc1cc(CO)cc(Nc2c3ccccc3nc3ccccc23)c1,26.8%,7.35%,-30.8%,-6.95%,0.65%,48.5%
COC1=C(N=[N+]=[N-])C(=O)c2ccccc2C1=O,38%,8.95%,7.25%,-34.2%,-6.8%,16.1%
Cc1cc(C)[n+](C)c(/C=C/c2ccc([N+](=O)[O-])cc2)n1,14.2%,6.95%,15.6%,27.8%,22.4%,23.2%

Structure (SMILES),growth inhibition [1],growth inhibition [2],growth inhibition [3],growth inhibition [4],growth inhibition [5],growth inhibition [6]
CCOC(=O)/C=C/CC1CCNC1 (stereo not given),-22.8%,-2.6%,-13.4%,-52%,-1.5%,-6%
CC(=O)OCCC12CCC(CC1Cl)C2(C)C (stereo not given),-1.45%,-9.7%,9.85%,24.7%,-3.05%,-3.55%
O=C(NC(c1ccccc1)c1cccs1)c1cccs1 (stereo not given),-2.95%,-4.45%,1.05%,-38.4%,30.1%,3.95%
COc1ccc(NC(=O)NCc2ccc(C)c(C)c2)cc1,-0.8%,38.8%,22.3%,-3.05%,20.1%,35%
Clc1ccc(C2N(Cc3ccccc3)CCC3CCCCN32)cc1Cl (stereo not given),-10.1%,-21.6%,13.7%,26.1%,-10.1%,-1.4%
O=NNc1ccc(-c2ccc(NN=O)cc2)cc1,19.4%,0.75%,10.8%,10.2%,-10.1%,8.95%
O=C(CCN(CCC(=O)c1ccccc1)CCC(=O)c1ccccc1)c1ccccc1,22.2%,11.8%,-5.05%,-31.3%,0.9%,26.9%
Clc1ccc(N=C2CCCCC2)cc1,12.4%,-12.5%,-0.2%,8.45%,-18.2%,1.9%
Cc1ccc(S(=O)(=O)Oc2ccccc2C(=O)O)cc1,-7.9%,-14.7%,-12.3%,-55.3%,14.4%,-13.5%
O/N=C1\CC2CC1C1CC3(CC3)C21 (stereo not given),-6.85%,-9.6%,-0.15%,-0.9%,-22.2%,20.6%
C/C=C(/C)C(=O)O[C@H]1C(C)=C[C@]23C(=O)[C@@H](C=C(COC(C)=O)[C@@H](O)[C@]12O)[C@H]1[C@@H](C[C@H]3C)[C@@]1(C)OC(=O)/C(C)=C\C,58.7%,60.4%,60.6%,76.3% (active),56.8%,59.2%
CC(C)CN(CC(C)C)C(=O)c1ccc([N+](=O)[O-])cc1,-7.3%,22.8%,16.9%,-26.2%,38.1%,20.9%
COc1ccc(OC)c(C(=O)c2cccc(C(=O)c3cc(OC)ccc3OC)n2)c1,20.9%,6.25%,42.5%,-21.8%,-30.4%,20.6%
O=C(O)c1ccccc1/C=N\N(CCO)C1=NCCN1,21.4%,13.1%,13.9%,-25.1%,2.95%,19%
Cc1cccc(CNc2ccc(S(=O)(=O)c3ccc(NCc4cccc(C)n4)cc3)cc2)n1,4.7%,4.35%,9.75%,-8.95%,-5.95%,15.4%
CS(=O)(=O)OC1COC(c2ccccc2)OC1C1OC(c2ccccc2)OCC1OS(C)(=O)=O (stereo not given),-26.7%,-3.85%,-31.9%,-4%,-0.9%,-7.25%
Cn1c(NCCN2CCCCC2)c(C(=O)/C=C/c2ccccc2)c(=O)n(C)c1=O,15.3%,19.4%,8.65%,17.6%,-1.5%,20.8%
CCCCN1C(=O)C(CC(=O)OCC)SC1=S (stereo not given),-8.35%,-28.7%,-19.9%,-7.8%,-18.2%,-14.3%
CC1(C)OC(=O)C(=Cc2cccc3ccc4ccccc4c23)C(=O)O1,31.9%,18.3%,8.9%,-17.1%,40.7%,40.6%
COc1cc(/C=C/C(=N\NC(=S)NN)c2sc(NNC(C)=O)nc2C)ccc1O,22.5%,-4.5%,21.7%,9.1%,15.5%,19.2%
